Measurements published in publication PMC5540273 (PLoS ONE, 2017).

Assays:
Conditions in all cases: concentration: 1 μM, replicates: in singlicate; n = 1
[1] = system: ACVR1B
[2] = system: ACVR1
[3] = system: ACVR2A
[4] = system: ACVR2B
[5] = system: ACVRL1
[6] = system: T1, ADCK3
T1 construct: gene CABC1

[7] = system: ADCK4
[8] = system: AKT1
[9] = system: AKT2
[10] = system: AKT3
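Further: KINOMEscan kinase panel screen.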

| Compound | %Inh [1] [%] | %Inh [2] [%] | %Inh [3] [%] | %Inh [4] [%] | %Inh [5] [%] | %Inh [6] [%] | %Inh [7] [%] | %Inh [8] [%] | %Inh [9] [%] | %Inh [10] [%] |
| --- | --- | --- | --- | --- | --- | --- | --- | --- | --- | --- |
| Cc1nnc(-c2ccc(C)c(-c3ccc(C(=O)O)cc3)c2)o1 [GW608005] | 0 | 4 | 0 | 0 | 0 | 0 | 0 | 0 | 6 | 0 |
| CCC(=O)c1c(-c2ccccc2)c2cc(Cl)ccc2c(=O)n1Cc1cc(S(C)(=O)=O)n(CCC(C)(C)O)n1 | 10 | 2 | 0 | 9 | 17 | 27 | 1 | 0 | 14 | 17 |
| OCCCNc1nccc(-c2c(-c3cccc(C(F)(F)F)c3)nn3cc(C(F)(F)F)ccc23)n1 [GW630813] | 0 | 0 | 0 | 0 | 0 | 68 | 43 | 0 | 0 | 0 |
| Nc1nccc2scc(-c3ccc4c(c3)CCN4C(=O)Cc3ccccc3)c12 [GSK2576924] | 0 | 10 | 42 | 0 | 0 | 13 | 0 | 0 | 11 | 0 |
| Cc1c(Cn2c(C)nn3c(=O)cc(N4CCO[C@H](C)C4)nc23)cccc1C(F)(F)F [GSK2373690] | 0 | 2 | 3 | 0 | 0 | 22 | 24 | 0 | 6 | 28 |
| COc1cc(OC)cc(-c2cc3cnc(N)nc3nc2NC(=O)NC(C)(C)C)c1 | 10 | 0 | 0 | 0 | 0 | 0 | 0 | 4 | 11 | 24 |
| O=C(Nc1n[nH]c2cc(-c3ccccc3F)ccc12)C1CC1 [SB-733371] | 1 | 32 | 38 | 48 | 0 | 0 | 0 | 0 | 0 | 7 |
| CCC(=O)c1c(-c2ccccc2)c2cc(Cl)ccc2c(=O)n1Cc1cc(C(=O)NC2CC2)n(C)n1 | 0 | 0 | 0 | 0 | 0 | 0 | 10 | 0 | 7 | 0 |
| Nc1nc(N)c2nc(-c3ccccc3)[nH]c2n1 [SKF-12778] | 18 | 6 | 27 | 26 | 3 | 0 | 22 | 15 | 8 | 15 |
| CCCNC(=O)Nc1ccc(Oc2ncnc3ccn(C)c23)cc1 | 13 | 0 | 2 | 0 | 0 | 0 | 0 | 7 | 8 | 0 |
| COc1ccc(CNC(=O)NC2CCN(c3ccnc(Nc4ccc(F)cc4)n3)C2)cc1 (centres unmarked) [GSK1379706] | 0 | 49 | 0 | 5 | 0 | 29 | 48 | 0 | 0 | 0 |
| Nc1ncnc2c1ncn2-c1cccc2ccccc12 [SKF-97184] | 0 | 0 | 0 | 0 | 26 | 0 | 52 | 8 | 0 | 0 |
| Nc1n[nH]c2nnc(-c3ccccc3)c(-c3ccccc3)c12 [GW554060] | 0 | 21 | 0 | 0 | 0 | 27 | 36 | 0 | 16 | 0 |
| COc1cc2ncn(-c3cc(OCCCc4ccccc4)c(C(N)=O)s3)c2cc1OC [GSK205189] | 0 | 0 | 0 | 0 | 0 | 24 | 3 | 0 | 2 | 0 |
| CCc1ccc(-c2ccc3c(c2)-c2nn(C)cc2S(=O)(=O)N3C)cc1 | 0 | 0 | 21 | 1 | 0 | 0 | 0 | 0 | 3 | 0 |
| COc1cc2ncn(-c3cc(OCc4ccc(S(C)(=O)=O)cc4)c(C(N)=O)s3)c2cc1OC [GW869979] | 0 | 51 | 0 | 0 | 4 | 31 | 0 | 0 | 0 | 0 |

| Compound | %Inh [1] [%] | %Inh [2] [%] | %Inh [3] [%] | %Inh [4] [%] | %Inh [5] [%] | %Inh [6] [%] | %Inh [7] [%] | %Inh [8] [%] | %Inh [9] [%] | %Inh [10] [%] |
| --- | --- | --- | --- | --- | --- | --- | --- | --- | --- | --- |
| CN1C(=O)C(Nc2ccccc2)=C(c2ccccc2)C1=O [SB-300079] | 8 | 0 | 0 | 0 | 0 | 0 | 25 | 0 | 0 | 0 |
| CCC(=O)c1c(-c2ccccc2)c2cc(Cl)ccc2c(=O)n1Cc1ccc(C(=O)O)cc1 | 0 | 11 | 0 | 0 | 0 | 0 | 0 | 0 | 0 | 0 |
| COc1cccc(-n2cnc3c(N)ncnc32)c1 [SKF-97416] | 22 | 0 | 3 | 0 | 11 | 0 | 8 | 1 | 0 | 22 |
| Nc1ncnc2c1ncn2-c1cccc(F)c1 [SKF-97560] | 0 | 1 | 0 | 0 | 0 | 21 | 0 | 9 | 12 | 0 |
| COc1cc2ncn(-c3cc(OCc4ccncc4)c(C(N)=O)s3)c2cc1OC [GSK336313] | 0 | 9 | 0 | 0 | 0 | 0 | 20 | 0 | 1 | 0 |
| CN1C(=O)C(Nc2cc(Cl)c(O)c(Cl)c2)=C(c2ccc(Cl)cc2)C1=O [SB-404321] | 0 | 0 | 0 | 0 | 0 | 3 | 16 | 0 | 0 | 0 |
| Cl.NS(=O)(=O)c1cccc(Nc2cc(-c3ccc(F)cc3)n[nH]2)c1 [GW824645] | 0 | 0 | 0 | 0 | 0 | 0 | 0 | 0 | 0 | 0 |
| O=c1cc(N2CCOCC2)nc2n(Cc3ccc(F)c(Cl)c3)ccn12 [GSK2297099] | 0 | 0 | 0 | 0 | 0 | 0 | 11 | 0 | 13 | 0 |
| O=C(NCc1cccs1)c1cc(C(=O)c2c(Cl)cccc2Cl)c[nH]1 [GW823670] | 12 | 0 | 0 | 0 | 5 | 0 | 0 | 0 | 0 | 0 |
| COc1cc(Nc2nccc(N3CCC(NC(=O)C4COc5ccccc5O4)C3)n2)cc(OC)c1OC (centres unmarked) [GSK1379761] | 0 | 20 | 22 | 13 | 0 | 10 | 65 | 0 | 9 | 0 |
| COc1ccc(-c2cc3c(C)nc(N)nc3n([C@H]3CC[C@H](OCCO)CC3)c2=O)cn1 | 9 | 4 | 0 | 0 | 0 | 0 | 0 | 6 | 0 | 1 |
| COc1cc(Nc2nccc(N3CCC(NC(=O)C(C)c4ccc(Cl)cc4)C3)n2)cc(OC)c1OC (centres unmarked) [GSK1379757] | 0 | 4 | 0 | 12 | 0 | 3 | 69 | 0 | 0 | 0 |
| Nc1ncnc2c1ncn2-c1ccc(Cl)cc1 [AH2635] | 0 | 3 | 0 | 16 | 0 | 24 | 33 | 0 | 0 | 0 |
| COc1cc2nccc(Nc3ccc(OCc4ccc(NC(C)=O)cc4)cc3)c2cc1OC.Cl [GW440135] | 0 | 25 | 0 | 1 | 4 | 15 | 23 | 6 | 0 | 0 |
| Cc1cc(Nc2nc(-c3cccc(C)n3)nc3ccccc23)ccn1 [GW872411] | 73 | 0 | 2 | 13 | 0 | 0 | 0 | 0 | 0 | 2 |
| Cn1c(=O)c(F)c(Nc2ccc(I)cc2F)c2c(=O)n(OC[C@H](O)CO)cnc21 | 0 | 14 | 29 | 28 | 1 | 21 | 0 | 15 | 0 | 0 |
